Source: the supplement of paper PMC3334620
In all, about 33,000 sequences were measured (“E-score (-0.5 to 0.5)”: median about -0.054, highest 2% from about 0.39 on). For the sample, the highest values were picked, then their nearest neighbours and some sequences at random.

target: Ylr278c (UniProt Q05854); test: PBM E-score (8-mer binding enrichment) (E-score (-0.5 to 0.5)); higher = stronger / more preferred TF binding; settings: protein concentration: 200 nM; construct: GST-DNA-binding domain
Chain of UniProt Q05854 (Q05854 whole entry, the tested form may be a part): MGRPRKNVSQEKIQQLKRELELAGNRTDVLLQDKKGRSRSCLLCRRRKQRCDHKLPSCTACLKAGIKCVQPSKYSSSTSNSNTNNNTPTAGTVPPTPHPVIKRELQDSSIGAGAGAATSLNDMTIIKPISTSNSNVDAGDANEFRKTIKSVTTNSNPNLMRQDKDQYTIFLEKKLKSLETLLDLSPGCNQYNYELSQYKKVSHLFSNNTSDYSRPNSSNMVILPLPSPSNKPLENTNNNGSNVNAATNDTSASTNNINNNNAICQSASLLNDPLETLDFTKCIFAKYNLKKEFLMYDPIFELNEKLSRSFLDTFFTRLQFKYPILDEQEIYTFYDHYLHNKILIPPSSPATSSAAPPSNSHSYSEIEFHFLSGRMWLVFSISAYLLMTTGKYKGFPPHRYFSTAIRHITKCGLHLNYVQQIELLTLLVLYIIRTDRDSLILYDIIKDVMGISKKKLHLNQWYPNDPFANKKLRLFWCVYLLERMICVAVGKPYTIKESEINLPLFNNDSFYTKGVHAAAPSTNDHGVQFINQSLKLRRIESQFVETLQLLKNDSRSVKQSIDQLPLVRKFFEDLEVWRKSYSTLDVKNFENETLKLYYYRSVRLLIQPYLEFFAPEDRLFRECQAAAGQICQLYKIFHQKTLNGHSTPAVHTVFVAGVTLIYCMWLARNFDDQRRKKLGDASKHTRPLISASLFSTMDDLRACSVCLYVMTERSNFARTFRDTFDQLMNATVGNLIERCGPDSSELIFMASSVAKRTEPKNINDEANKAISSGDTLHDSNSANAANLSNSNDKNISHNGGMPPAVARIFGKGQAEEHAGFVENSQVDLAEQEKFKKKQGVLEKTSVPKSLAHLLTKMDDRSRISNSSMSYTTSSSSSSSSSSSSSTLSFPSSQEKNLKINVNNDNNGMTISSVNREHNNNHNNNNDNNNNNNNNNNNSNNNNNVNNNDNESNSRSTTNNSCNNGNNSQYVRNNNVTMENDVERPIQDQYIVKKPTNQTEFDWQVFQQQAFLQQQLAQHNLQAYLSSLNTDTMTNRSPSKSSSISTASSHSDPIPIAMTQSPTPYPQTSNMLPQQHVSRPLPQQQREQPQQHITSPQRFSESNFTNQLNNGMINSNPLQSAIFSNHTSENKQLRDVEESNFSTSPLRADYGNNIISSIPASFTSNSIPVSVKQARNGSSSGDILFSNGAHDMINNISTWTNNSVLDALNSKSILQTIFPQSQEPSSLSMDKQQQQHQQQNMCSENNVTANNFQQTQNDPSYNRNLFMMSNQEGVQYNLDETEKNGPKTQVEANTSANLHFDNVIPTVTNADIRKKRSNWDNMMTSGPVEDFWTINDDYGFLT
Outline: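 Detection of bound protein used fluorescent anti-GST, with scans normalised by masliner. The proteins were GST-tagged yeast transcription factors applied at about 100-200 nM to universal all-10-mer Agilent arrays made double-stranded by primer extension. Each ungapped eight-base word, pooled with its reverse complement, was scored with an E-score from the Universal PBM Analysis Suite.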

Sequence | PBM E-score
ATCTCCCC | -0.00596
TGCGGAAA | 0.334
CTCCCGGA | 0.398
AACTGTGG | -0.0559
AGACTCCT | -0.224
ATATCGGA | 0.391
TGTCCGAA | 0.407
AGTGAGGA | -0.255
ACTCCGCG | 0.462
CGGTCCGC | 0.38
ATGTCGGA | 0.397
AAACAACA | -0.119
GGGCGGAA | 0.364
GTTCGCAA | -0.0313
ATCGTGAA | 0.00733
CGGAGAAG | 0.453
CTCCGGAC | 0.477
CGAACTGC | 0.0356
AATTTCCC | 0.114
CGGCTGGA | 0.0769
CCCGGCGC | 0.338
CTGGAGCC | 0.0766
AACCAGGG | -0.155
CGACTCCA | -0.0167
CCATCGCC | 0.075

Sequence | PBM E-score
AAGGAGTG | -0.179
CCGTCGGC | 0.366
ATGCACAC | -0.153
AGCCGGCA | 0.33
ATCGGAGC | 0.458
CACAAAGA | -0.197
TGCCGAAA | 0.325
CAATCGGA | 0.425
CAGCTATG | -0.344
ATCGGCGA | 0.327
ATCCCGTA | 0.158
CGCGGACC | 0.386
ACCGGTAA | 0.297
GGCCGATA | 0.3
GTGGGAAC | -0.189
TAGCATAA | -0.111
AACTGCGA | 0.148
AGAGTCCG | 0.347
ATAGAGAG | -0.283
AGAGGCTA | -0.164
GTCAGCAA | -0.18
CGAGCGGA | 0.381
CATCCGGC | 0.354
AACGGAGT | 0.448
GCGGAATA | 0.396

Sequence | PBM E-score
AGGCGCCG | 0.206
ACACCTAG | -0.13
CCGGGGCA | 0.293
GAACAGAA | -0.0459
CGGCGCCA | 0.214
GCCATCGC | -0.0776
CCTAAACG | -0.0312
TCTACCCA | -0.14
CCACCGAA | -0.0526
CATGTTGA | -0.0612
CGGGCCCA | 0.091
TAGCCGGA | 0.42
CCGGACCC | 0.391
AACTCCCG | 0.365
AAAGCGAC | 0.031
TAAAGACA | -0.186
GGCCGGAC | 0.419
CTATCGTA | -0.18
CAATCCGG | 0.393
ACTGCTAA | -0.185
ATCCGTAG | 0.134
ACGTCCGC | 0.299
GCAACACC | 0.113
CTCTGTTC | -0.0823
GCCCCCGA | 0.0674

Sequence | PBM E-score
CGCCGCAG | 0.264
CAGTATCG | 0.0195
CGGCCGAC | 0.309
ACCCCGAC | 0.39
ATCTCCGG | 0.493
AGCCGCAT | 0.105
CAATCGGG | 0.219
AACTTCTG | -0.197
GCCCGGCC | 0.32
GCGGACTA | 0.384
CGGAAAAC | 0.373
CGGAGATC | 0.479
CTGTCGGC | 0.35
CAGGCTGG | -0.0868
GCCTCGGA | 0.352
CGCCCGGC | 0.292
AGCACCGC | 0.121
CACCGGTA | 0.297
ATCCGCAC | 0.299
GCTTCGGA | 0.367
ATCCGTGG | 0.299
GAGACTCC | 0.249
CTGACTTC | 0.088
CCACGGAG | 0.418
GCCGGAAC | 0.432

Sequence | PBM E-score
AGCAATCG | -0.0973
ATCCGTCC | 0.18
CGTATCCC | 0.048
ACTTCCGC | 0.342
CGGACTTC | 0.473
GTTTCCGA | 0.369
AGGCCTTC | -0.221
ATCGGGGC | 0.296
AACCTAGG | -0.102
ATCTAACG | 0.0888
AACTTCCA | 0.0686
CATTCCGC | 0.32
ATGTCCCC | 0.042
AGATTGGG | 0.0161
ATAACTGG | -0.0346
ATATCGGG | 0.313
ACAGTCAT | -0.24
ACTCGGAT | 0.251
CTCCGATA | 0.462
AGAGTTAC | -0.362
GGATGGGA | 0.0151
GTGTACGA | -0.00044
CAACCGGA | 0.414
ACTCCGAG | 0.478
AGGATTCC | -0.00339

Sequence | PBM E-score
CGGAACTA | 0.422
CAACTGGG | -0.0669
CCTAAGAA | -0.261
ATCCGCAT | 0.263
GCACCACC | 0.0569
TCACCGCA | 0.0213
ACGGAGAG | 0.336
GCCGGAGC | 0.452
ATGTCGGG | 0.222
CGGACTCC | 0.423
GGGGATTA | 0.175
ACTCCGAA | 0.484
TATCCTCA | -0.0486
GGGCTACA | -0.0376
CCAGCATC | -0.0271
AAGGTCAA | -0.195
AAAGTCCG | 0.482
ATACCCCA | 0.00063
CCATCGGC | 0.282
AATCCGCA | 0.316
GCACCGGC | 0.264
ATGCTGGC | -0.147
CCCGGACG | 0.273
ATCAAGAC | -0.00757
CAGGCGGA | 0.327

Sequence | PBM E-score
TACATTCA | -0.223
CCCGGTAG | 0.252
ATTTTCCG | 0.421
ACGGAGCG | 0.396
ACGCCCGG | 0.305
GTTTCGGA | 0.4
TCCCGAAA | 0.238
ATCGGAGG | 0.426
AGACAGTC | -0.129
CGTTTTGA | -0.142
AAACTTGC | -0.0141
AGGAGATC | 0.0493
GGCCGAAA | 0.254
AGGAAATA | 0.0859
GGTTAGAA | -0.15
GCGGCGGA | 0.453
GCCTCCAC | -0.044
GCGGAGAA | 0.436
ATTCCCCG | 0.375
ATGAGCCC | -0.138
CCTCCGCC | 0.413
CGGATCGA | 0.19
CAACTCGC | -0.0405
CGGAGACC | 0.406
AGGCGGAG | 0.39

Sequence | PBM E-score
CTCCGACC | 0.458
ATTCCAAG | -0.077
ACGGACTC | 0.304
GCGGGATA | 0.266
ACCTAGAG | -0.141
AGCCGCAC | -0.0107
CATTTGGG | -0.0571
CGCTTTCC | 0.143
CCACCGAC | 0.0976
CGCAACAC | 0.111
AGCGCTCC | 0.0243
AGTCAGCG | 0.0403
CCCCGTCC | 0.252
AGGGGATG | -0.112
CGGCCTTA | 0.352
ATCCCGGA | 0.44
ACGATCCG | 0.283
ATAGTCAG | -0.158
CTCACCTC | -0.0994
GTACGGAC | 0.249
AAACGCCG | 0.412
CTGCGACA | 0.094
GCCCCGAC | 0.278
CCACAATC | 0.0776
CGGCCCCC | 0.173

Sequence | PBM E-score
GGGAGCGA | -0.116
GAGCCGGA | 0.407
GCCCGGGC | 0.356
AGAAGCCG | 0.241
TATCCGCA | 0.271
AATCCGGA | 0.466
ATGGATGC | -0.0459
CGCGTGGC | -0.00486
CCTCCGAA | 0.441
AAGCGTTG | -0.256
GTAGAAGA | -0.177
CACCGATA | 0.194
GCTACCCA | -0.196
ATGTCCCA | -0.0785
AACTTCCG | 0.433
GGGAGGTA | -0.0269
GCCAAACC | 0.119
ATCTTGAC | -0.292
CGGGGATA | 0.349
